# Assay results as given in ChEMBL document CHEMBL5598561, “ASAP - In vitro binding kinetics” (2024).
# Molecular target: Nonstructural protein 3 (Zika virus) (UniProt A0A024AXB9)
# Conditions: PRVABC59, Concentration 10.0 uM
# Chain of Nonstructural protein 3 (Zika virus) (A0A024AXB9 as listed by the source): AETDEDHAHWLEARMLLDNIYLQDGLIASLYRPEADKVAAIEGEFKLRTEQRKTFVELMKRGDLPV
smiles,measurement,setting,value
O=C(Nc1ccc2c(c1)CNC2)c1cc(C(F)(F)F)cc2[nH]ccc12,pKD,"Immobilization level 3900.0 pg/mm2, Rmax 30.0 pg/mm2, ka 544431.648 M-1s-1, kd 0.73 1/s",5.87
same,pKD,"Immobilization level 4900.0 pg/mm2, Rmax 46.0 pg/mm2, ka 302890.351 M-1s-1, kd 0.564 1/s",5.73
same,pKD,"Immobilization level 5500.0 pg/mm2, Rmax 46.0 pg/mm2, ka 376673.864 M-1s-1, kd 0.583 1/s",5.81
same,pKD,"Immobilization level 10000.0 pg/mm2, Rmax 31.0 pg/mm2, ka 377188.867 M-1s-1, kd 0.653 1/s",5.76
same,pKD,"Immobilization level 12000.0 pg/mm2, Rmax 50.0 pg/mm2, ka 339395.125 M-1s-1, kd 0.433 1/s",5.89
same,pKD,"Immobilization level 13000.0 pg/mm2, Rmax 43.0 pg/mm2, ka 290221.417 M-1s-1, kd 0.559 1/s",5.71
O=C(Nc1ccc2c(c1)CNCCC2)c1cc(Cl)cc2[nH]ncc12,pKD,"Immobilization level 3900.0 pg/mm2, Rmax 31.0 pg/mm2, ka 773276.281 M-1s-1, kd 0.645 1/s",6.08
same,pKD,"Immobilization level 4900.0 pg/mm2, Rmax 48.0 pg/mm2, ka 455527.731 M-1s-1, kd 0.593 1/s",5.89
same,pKD,"Immobilization level 5500.0 pg/mm2, Rmax 50.0 pg/mm2, ka 530646.741 M-1s-1, kd 0.578 1/s",5.96
same,pKD,"Immobilization level 10000.0 pg/mm2, Rmax 36.0 pg/mm2, ka 650451.64 M-1s-1, kd 0.663 1/s",5.99
same,pKD,"Immobilization level 12000.0 pg/mm2, Rmax 60.0 pg/mm2, ka 669381.958 M-1s-1, kd 0.419 1/s",6.2
same,pKD,"Immobilization level 13000.0 pg/mm2, Rmax 48.0 pg/mm2, ka 553000.714 M-1s-1, kd 0.56 1/s",5.99
CNC(=O)[C@H](Nc1ccc2c(c1)CNC2)c1cccc2[nH]ncc12,pKD,"Immobilization level 3900.0 pg/mm2, Rmax 32.0 pg/mm2, ka 221759.296 M-1s-1, kd 2.211 1/s",5
same,pKD,"Immobilization level 4900.0 pg/mm2, Rmax 43.0 pg/mm2, ka 260065.267 M-1s-1, kd 2.378 1/s",5.04
same,pKD,"Immobilization level 5500.0 pg/mm2, Rmax 48.0 pg/mm2, ka 212060.721 M-1s-1, kd 2.045 1/s",5.02
same,pKD,"Immobilization level 10000.0 pg/mm2, Rmax 60.0 pg/mm2, ka 93401.957 M-1s-1, kd 2.887 1/s",4.51
same,pKD,"Immobilization level 12000.0 pg/mm2, Rmax 22.0 pg/mm2, ka 158759.097 M-1s-1, kd 1.348 1/s",5.07
same,pKD,"Immobilization level 13000.0 pg/mm2, Rmax 39.0 pg/mm2, ka 126882.155 M-1s-1, kd 1.56 1/s",4.91
N[C@H]1Cc2ccc(NC(=O)c3cc(Cl)cc4[nH]ncc34)cc2C1,pKD,"Immobilization level 3900.0 pg/mm2, Rmax 32.0 pg/mm2, ka 340293.713 M-1s-1, kd 0.278 1/s",6.09
same,pKD,"Immobilization level 4900.0 pg/mm2, Rmax 50.0 pg/mm2, ka 211944.111 M-1s-1, kd 0.288 1/s",5.87
same,pKD,"Immobilization level 5500.0 pg/mm2, Rmax 52.0 pg/mm2, ka 230237.04 M-1s-1, kd 0.293 1/s",5.9
same,pKD,"Immobilization level 10000.0 pg/mm2, Rmax 43.0 pg/mm2, ka 451655.452 M-1s-1, kd 0.518 1/s",5.94
same,pKD,"Immobilization level 12000.0 pg/mm2, Rmax 66.0 pg/mm2, ka 170946.752 M-1s-1, kd 0.316 1/s",5.73
same,pKD,"Immobilization level 13000.0 pg/mm2, Rmax 60.0 pg/mm2, ka 295502.849 M-1s-1, kd 0.406 1/s",5.86
Cc1ncc(Br)cc1C(=O)Nc1ccc2c(c1)CNC2,pKD,"Immobilization level 3900.0 pg/mm2, Rmax 35.0 pg/mm2, ka 305396.759 M-1s-1, kd 1.511 1/s",5.3
same,pKD,"Immobilization level 4900.0 pg/mm2, Rmax 50.0 pg/mm2, ka 284203.309 M-1s-1, kd 1.434 1/s",5.3
same,pKD,"Immobilization level 5500.0 pg/mm2, Rmax 66.0 pg/mm2, ka 223031.106 M-1s-1, kd 1.457 1/s",5.18
same,pKD,"Immobilization level 12000.0 pg/mm2, Rmax 11.0 pg/mm2, ka 147874.405 M-1s-1, kd 1.474 1/s",5
same,pKD,"Immobilization level 13000.0 pg/mm2, ka 192202.373 M-1s-1, kd 1.118 1/s",5.24
CNCc1ccc(NC(=O)c2cc(Cl)cc3[nH]ncc23)cc1,pKD,"Immobilization level 3900.0 pg/mm2, Rmax 37.0 pg/mm2, ka 226628.924 M-1s-1, kd 2.375 1/s",4.98
same,pKD,"Immobilization level 4900.0 pg/mm2, Rmax 68.0 pg/mm2, ka 224620.672 M-1s-1, kd 2.867 1/s",4.89
same,pKD,"Immobilization level 5500.0 pg/mm2, Rmax 65.0 pg/mm2, ka 234270.717 M-1s-1, kd 2.589 1/s",4.96
same,pKD,"Immobilization level 10000.0 pg/mm2, Rmax 32.0 pg/mm2, ka 593939.753 M-1s-1, kd 4.324 1/s",5.14
same,pKD,"Immobilization level 12000.0 pg/mm2, Rmax 64.0 pg/mm2, ka 470578.84 M-1s-1, kd 3.187 1/s",5.17
same,pKD,"Immobilization level 13000.0 pg/mm2, Rmax 38.0 pg/mm2, ka 481481.04 M-1s-1, kd 3.216 1/s",5.17
